Compound activity (PubChem)
PI5P4K alpha inh: qHTS for Inhibitors of phosphatidylinositol 5-phosphate 4-kinase (PI5P4K). Phosphatidylinositol 5-phosphate 4-kinase type-2 alpha (Homo sapiens), P48426. PI5P4Kalpha enzyme, ADP-Glo luminescence, 60 min; stronger effect = lower value. max response, %. hit rate 1.2% among 330,000. AID 652105, 2013; active means max response of -50% or lower; further: value at the top dose of about 77 µM; on the % scale 0 is the no-effect control and ±100 the full control effect
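ADP-Glo luminescence end-point after a 60 min room-temperature kinase reaction. PI5P4Kalpha and substrate in HEPES pH 7.4 buffer with EGTA, 0.1% CHAPS and 5% DMSO; ATP at 5 microM final.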
POLH inh: qHTS for Inhibitors of Polymerase Eta | DNA polymerase eta (Homo sapiens), Q9Y253 | recombinant Pol eta, fluorescent DNA replication assay | Potency, µM (series often up to 114 µM), for inactives: top-dose activity change, negative = inhibition, actives largely listed as inhibitors | hit rate 1.2% among 390,000; further: potency means the concentration at half of the fitted maximal effect; on the % scale 0 is the no-effect control and ±100 the full control effect
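Pol eta (10 nM) was preincubated with compounds for 15 min at room temperature, after which fluorescent replication substrate (50 nM final) was added to start the reaction. Fluorescence was read kinetically at 0 and 10 min.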
Pol iota inh: qHTS for Inhibitors of Polymerase Iota; DNA polymerase iota (Homo sapiens), Q9UNA4; Pol iota fluorescent replication assay, 10 min; Potency, µM (doses to about 115 µM), without a hit: at the highest dose activity, negative = inhibition, usual class: inhibitors; hit rate 1% among 390,000; further: potency means the concentration at half of the fitted maximal effect
Target sequence (Q9UNA4 whole entry, looked up): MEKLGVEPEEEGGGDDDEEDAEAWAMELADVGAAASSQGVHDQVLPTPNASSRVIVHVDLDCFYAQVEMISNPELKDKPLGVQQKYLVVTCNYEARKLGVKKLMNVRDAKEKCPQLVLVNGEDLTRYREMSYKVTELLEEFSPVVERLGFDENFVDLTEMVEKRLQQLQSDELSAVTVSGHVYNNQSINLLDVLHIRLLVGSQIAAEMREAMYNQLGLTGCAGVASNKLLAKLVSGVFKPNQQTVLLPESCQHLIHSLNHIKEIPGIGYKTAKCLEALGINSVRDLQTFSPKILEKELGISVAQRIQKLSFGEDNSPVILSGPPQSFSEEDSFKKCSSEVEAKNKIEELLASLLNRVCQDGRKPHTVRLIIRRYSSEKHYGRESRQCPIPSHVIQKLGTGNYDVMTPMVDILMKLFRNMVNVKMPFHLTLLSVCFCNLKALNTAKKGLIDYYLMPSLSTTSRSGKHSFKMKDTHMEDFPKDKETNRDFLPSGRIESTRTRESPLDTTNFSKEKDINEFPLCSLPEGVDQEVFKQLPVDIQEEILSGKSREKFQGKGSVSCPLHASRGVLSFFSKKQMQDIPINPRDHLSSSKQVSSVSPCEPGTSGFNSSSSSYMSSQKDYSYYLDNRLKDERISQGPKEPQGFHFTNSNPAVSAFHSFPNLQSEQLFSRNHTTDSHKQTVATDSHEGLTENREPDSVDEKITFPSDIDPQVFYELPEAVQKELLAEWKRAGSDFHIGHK
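Fluorescent replication assay read twice, at 0 min and 10 min after adding 50 nM (final) substrate. Enzyme (10 nM) and compounds were first incubated 15 min at room temperature; enzyme-free buffer wells were negative controls.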
Pol beta inh: qHTS Assay for Inhibitors of DNA Polymerase Beta; Potency, µM (highest dose often 114 µM), for inactives: top-dose activity change, negative = inhibition, most hits filed as inhibitors; Pol beta primer extension/strand displacement, fluorescence kinetic; hit rate 1.3% among 340,000; further: potency means the concentration at half of the fitted maximal effect; on the % scale 0 is the no-effect control and ±100 the full control effect
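Curves were derived by four-parameter Hill fits of normalized qHTS data. The kinetic fluorescent primer-extension read was taken at 0 and 10 min after 50 nM substrate, following a 15 min room-temperature preincubation of 10 nM enzyme with compounds.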
POLK inh: qHTS for Inhibitors of Polymerase Kappa; hit rate 0.53% among 400,000; Potency, µM (titrated, usually from 107 µM), for the others: at the highest dose activity, negative = inhibition, most hits filed as inhibitors; AID 588579, 2011; DNA polymerase kappa (Homo sapiens), Q9UBT6; purified Pol kappa, fluorescent DNA synthesis assay, 10 min; further: potency means the concentration at half of the fitted maximal effect; on the % scale 0 is the no-effect control and ±100 the full control effect
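Fluorescent qHTS in 1536-well format: enzyme (10 nM) and compound sat 15 min at room temperature before 50 nM substrate (final) was added. Signal taken at 0 and 10 min; no-enzyme buffer wells were negative controls.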
FEN1 inhibitor: qHTS Assay for the Inhibitors of Human Flap endonuclease 1 (FEN1); Potency, µM (doses to about 114 µM), for inactives: top-dose activity change, negative = inhibition, most hits filed as inhibitors; P39748; hit rate 0.35% among 390,000; Recombinant FEN1 flap cleavage, fluorescence, 15 min; further: potency means the concentration at half of the fitted maximal effect; on the % scale 0 is the no-effect control and ±100 the full control effect; nearly all actives have a fitted effect of over 65% in size
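In this screen, 50 nM flap DNA substrate was added to 10 nM FEN1 pretreated with compound for 15 min at room temperature; cleavage was followed with reads at 0 and 15 min, and Hill fitting gave concentration–response parameters.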
ADP-Glo interf: qHTS for Inhibitors of PI5P4K: ADP-Glo counter assay. ADP-Glo detection counter-screen, luciferase luminescence, no enzyme. Potency, µM (highest dose often 76.9 µM), for the others: at the highest dose activity change, negative = inhibition, actives largely listed as inhibitors. 1,100 tested, under 10 active. shares compounds with PI5P4K alpha inh
* = called active by the depositor; . = no result shown; [ ] = dose if it differs, or a comment. Shown are actives, neighbours in structure and some others; about 2.8% of the full set was active somewhere. Unless noted, the call rests on the fitted dose curve; in most records, active means well fitted curve in the direction sought with a large enough effect; inconclusive means small, poorly fitted or top-dose-only effect, or another doubt; inactive means no such curve, though single readings can be large; an effect the other way counts as inactive or inconclusive.

SMILES	PI5P4K alpha inh	POLH inh	Pol iota inh	Pol beta inh	POLK inh	FEN1 inhibitor	ADP-Glo interf
CCOP(=S)(OCC)Oc1ncn(-c2ccccc2)n1	.	.	.	.	17%[60.1 µM]	.	.
CCCNC(=O)N1[C@H]2CC[C@@H]1C(C(=O)OC)=C(c1ccc(OC)c(OC)c1)C2	-85*	-11%	-3%	.	11%	5%	-5%
CC(C)NCC(O)c1ccc(C2CCCC2)cc1 (centres undefined)	-9	-7%	6%	80%	-16%	3%	-8%
CCCCCn1c(=O)c(C(=O)Nc2ccccc2S(N)(=O)=O)c(O)c2ccccc21	-53*	-9%	29%	-18%	-16%	-16%	0%
COc1ccc2c(c1O)-c1cccc3c1C(C2)N(C)CC3 (centres undefined)	.	-3%[57.1 µM]	-2%[58.9 µM]	6%[57.1 µM]	.	.	.
C[C@]12[C@H](O)CC3C(CC[C@@H]4C[C@@H](O)CC[C@]34C)[C@@]1(O)CC[C@@H]2C1=CC(=O)OC1 (some centres undefined)	.	.	.	.	-14%[19.4 µM]	.	.
